# In publication PMC7819943, “Rice protein-binding microarrays: a tool to detect cis-acting elements near promoter regions in rice”:
# Whole data set: some 39,000 sequences, median “fluorescence intensity (a.u.)” near 4,300, cut for the highest 2% near 39,000. The sample holds the highest values, similar sequences and a random draw of the others, so the mix is not that of the screen.
# Target: T1, OsSMF1 (Oryza sativa, UniProt Q6ZLB0 1-436)
# T1 sequence: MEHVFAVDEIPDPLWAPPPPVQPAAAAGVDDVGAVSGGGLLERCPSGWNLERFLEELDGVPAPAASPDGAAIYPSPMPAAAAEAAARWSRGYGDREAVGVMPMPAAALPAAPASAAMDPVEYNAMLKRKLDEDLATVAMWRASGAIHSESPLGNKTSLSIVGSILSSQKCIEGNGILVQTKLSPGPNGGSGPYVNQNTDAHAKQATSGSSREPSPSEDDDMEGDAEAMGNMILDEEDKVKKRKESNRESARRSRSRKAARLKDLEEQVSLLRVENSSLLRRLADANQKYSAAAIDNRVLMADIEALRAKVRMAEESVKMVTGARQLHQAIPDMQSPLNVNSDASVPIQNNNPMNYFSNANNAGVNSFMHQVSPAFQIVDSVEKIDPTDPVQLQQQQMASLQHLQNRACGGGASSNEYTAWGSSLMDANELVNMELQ
# Assay: protein-binding microarray (RPBM); PBS, 2% BSA, 51.3 ng/ul salmon testes DNA, 50 uM zinc acetate, 200 nM TF, 25 C, 1 h; high values mean tight binding
# Conditions: protein: recombinant; tags: N-terminal polyhistidine and DsRed monomer fusion (pET32a); chain copies: 2; label: CyDye5-dUTP incorporated in the synthesized complementary strand; 3' TTTTT single-stranded linker to array surface; dsDNA, one strand shown
# In short: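 An Axon 4000B scanner gave the binding signal as per-feature fluorescence intensity in arbitrary units. This followed washing of a custom Agilent array that had been incubated for 1 h at 25 °C with 200 nM protein in PBS, 2% BSA, salmon testes DNA and 50 µM zinc acetate. The proteins were transcription factors fused at the N-terminus to polyhistidine and DsRed, expressed in E. coli BL21-CodonPlus and purified on Ni–NTA.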
row,Sequence,binding signal
1,CACAAGTTCTCCTACGCTGACTCCTCTCTTGGAACTTCAGCGGAGTCACCTAGTGCAG,5030 fluorescence intensity (a.u.)
2,GATTTTATTCGACGTGTCAGCTGACTCAGATGGTCGGTAGCGGAGTCACCTAGTGCAG,39100 fluorescence intensity (a.u.)
3,AAAGGCCACGCCTTTGCCTCGTCAGTTATCTCTTCGTTTCCGGAGTCACCTAGTGCAG,5220 fluorescence intensity (a.u.)
4,GCCAGGCGACGCGACGAGTCAGCTCAGCTCGCGCCCGCGGCGGAGTCACCTAGTGCAG,3700 fluorescence intensity (a.u.)
5,TTAGGCCTCTCACAGTGCTCTTAGCTGGACCGGTGCTACACGGAGTCACCTAGTGCAG,3920 fluorescence intensity (a.u.)
6,TCCTTTCGTTATCTGTACGGCAGTGACGTCCACGACTCGACGGAGTCACCTAGTGCAG,4340 fluorescence intensity (a.u.)
7,TGTCAGTTGGCGAGGGATGCACTGATGACTATGCTAGTGCCGGAGTCACCTAGTGCAG,4860 fluorescence intensity (a.u.)
8,TTTGCGAACGTAATTCCATTAATTAAACACACGTCTATATCGGAGTCACCTAGTGCAG,3220 fluorescence intensity (a.u.)
9,CGGTGGCAGCCCGGCGGCGTGGAGCGCGCTGCTTAGCGCGCGGAGTCACCTAGTGCAG,53600 fluorescence intensity (a.u.)
10,CGCAGCCCGAGCCCGCCGTATTCCACGTCGACGCTGTCGTCGGAGTCACCTAGTGCAG,5720 fluorescence intensity (a.u.)
11,GTAGCGGCTGCGGCGCTCCAGCTCCTCGGAGGCCCGGTCCCGGAGTCACCTAGTGCAG,3790 fluorescence intensity (a.u.)
12,CTGACGACCCGGATCAACCATTGGCAGCAGCTCCTGTACACGGAGTCACCTAGTGCAG,3580 fluorescence intensity (a.u.)
13,ATCTCTAAACACCAAATTTGACACCGATCCACGTGCACACCGGAGTCACCTAGTGCAG,7210 fluorescence intensity (a.u.)
14,GCGAACACTGAGGTGTTGACGTTGCGCTCCGCCTCGCTGTCGGAGTCACCTAGTGCAG,3840 fluorescence intensity (a.u.)
15,CGAGCCGCCTCCGCCACCGCCGCCTCCTTCCGACCAGCCGCGGAGTCACCTAGTGCAG,3530 fluorescence intensity (a.u.)
16,TCCTCCCAAAGATAATTCAGCTGATGATATTTCCATATCTCGGAGTCACCTAGTGCAG,3210 fluorescence intensity (a.u.)
17,AAACATCATATCAAATCTTTGGACATAGGTATAGAATATTCGGAGTCACCTAGTGCAG,8890 fluorescence intensity (a.u.)
18,GATCAATCATCCTTGTTCACAAGGCTGCCTGACATGGATGCGGAGTCACCTAGTGCAG,3730 fluorescence intensity (a.u.)
19,CGAGTGCCACGCGTGCGCCCACCGCCACGTCACCGATCCCCGGAGTCACCTAGTGCAG,53800 fluorescence intensity (a.u.)
20,GAGGGGTTACGCGTTAGGCGCTGCCACGTGTATCGATCGGCGGAGTCACCTAGTGCAG,21900 fluorescence intensity (a.u.)
21,CTATGTTTTACACTTACACTCCTATCAAAATCCTACGTTTCGGAGTCACCTAGTGCAG,22600 fluorescence intensity (a.u.)

row,Sequence,binding signal
1,TCCGTCGCGATTCGCCACCTCGCCCTCGTCTCGTTTTAGCCGGAGTCACCTAGTGCAG,3450 fluorescence intensity (a.u.)
2,ACCAGTCCCAAATCAAACAGTCCTACTAGTTGCATTTTGTCGGAGTCACCTAGTGCAG,47200 fluorescence intensity (a.u.)
3,TCCTCCCATCTCTCTCTCTTTTGCCCACACTCTTTTCACACGGAGTCACCTAGTGCAG,5660 fluorescence intensity (a.u.)
4,CTCTCTCTCGGCTTCCACTCCCGTCTCCTCGTCTCCTCGCCGGAGTCACCTAGTGCAG,4090 fluorescence intensity (a.u.)
5,AACCAGCCACGTAGGCGCCACGTCAGCCAAAACTGCTATCCGGAGTCACCTAGTGCAG,35900 fluorescence intensity (a.u.)
6,GCGAAAACCCTGCATAAACATAGGAAAACACCAAGTGGGTCGGAGTCACCTAGTGCAG,3560 fluorescence intensity (a.u.)
7,GAGCCTTACCGGCTCAGACTTGGCATGACGTGGACGTACACGGAGTCACCTAGTGCAG,22500 fluorescence intensity (a.u.)
8,AATGTGACCACGTCATCCCCTTCTTTCCCTTTCCCCTCTTCGGAGTCACCTAGTGCAG,33300 fluorescence intensity (a.u.)
9,ACCCCTGCGAATATATAATTTCCCCGCGAGGCCGCGAGCCCGGAGTCACCTAGTGCAG,47700 fluorescence intensity (a.u.)
10,TGGATAAGGATGTGTGAGACGTGTGATCTTTACTTGTTGGCGGAGTCACCTAGTGCAG,3980 fluorescence intensity (a.u.)
11,CGCAGCACGCACGCACGCAGACACGCCCACGCGTTGCGGCCGGAGTCACCTAGTGCAG,3550 fluorescence intensity (a.u.)
12,GGCTTCGCCGACGGTGGCTCGGGCGACGGCGATGCTGGGGCGGAGTCACCTAGTGCAG,58600 fluorescence intensity (a.u.)
13,TGTGCTCAGCCTTAATTAATTAATCGAGCGAGTCATAAGCCGGAGTCACCTAGTGCAG,3460 fluorescence intensity (a.u.)
14,TGATGGCCGGTGATCAGTGGCATGTGCATGTTATATTATTCGGAGTCACCTAGTGCAG,3260 fluorescence intensity (a.u.)
15,AGCCAAAGCATTTGCCATCCGATGAGGGCGTACTATTAAACGGAGTCACCTAGTGCAG,28000 fluorescence intensity (a.u.)
16,AAACAAAATAGCATAATCACTCACCGCGTCACACAGCGGGCGGAGTCACCTAGTGCAG,3720 fluorescence intensity (a.u.)
17,GTTGGAGATGCTCTGAGAAACGCATATGTGGATGGTCTTACGGAGTCACCTAGTGCAG,48100 fluorescence intensity (a.u.)
18,AGGCGGTTTTGGCTGATGTGGCGTCTACGTGGCTTGTTTGCGGAGTCACCTAGTGCAG,25300 fluorescence intensity (a.u.)
19,GGTTGGTATTAACCGCTGATGGTGAATGCCAACCTCAGAACGGAGTCACCTAGTGCAG,51200 fluorescence intensity (a.u.)
20,TTTTGGATGCAGCATATGGTTGTCCCGATGCAAAATCCTCCGGAGTCACCTAGTGCAG,4530 fluorescence intensity (a.u.)
21,GCGCGCGCGTTCTCTAATCGAAGTCGATAGGATAGGAGGACGGAGTCACCTAGTGCAG,36900 fluorescence intensity (a.u.)
